LMNA splice mod = LMNA splicing modulation | AID 1487 | HeLa LMNA splicing GFP/RFP minigene ratio, 48 h | hit rate 0.01% among 200,000 | Potency, µM (highest dose often 46.1 µM), hits mostly inhibitors; active means well fitted inhibition curve with a large enough effect in the signal ratio, with a control signal flat, not every such curve was filed as active; inconclusive means small, poorly fitted or top-dose-only effect, or effect the other way, or a change in a side signal; the % refers to the signal ratio
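S3 HeLa cells stably expressing lamin A-EGFP splicing minigene plus DsRed2, 600 cells/well, 48 h compound exposure at 37C. Laser-scanning cytometry; analysed as GFP (500-530 nm)/RFP (575-640 nm) total intensity ratio; 0.5% DMSO vehicle.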
Epigenetic derep = regulators of epigenetic silencing causing reporter derepression in mouse cells; murine LDR cells, GFP reporter derepression, 30 h; Potency, µM (top dose mostly 53.9 µM), most hits filed as activators; hit rate 0.2% among 280,000; AID 1865; further: nearly all actives have a fitted effect of over 60% in size
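Reporter derepression read as number of fluorescent GFP-positive objects, 20-120 um in size, counted by laser-scanning cytometer. Mouse LDR line with an epigenetically silenced CMV-GFP locus; compound incubation 30 h, 37 C.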
HTT cytoprotect = protects HTT-Q103 PC12 cells, measured by ATP; PC12 HTT-Q103 induced, cytoprotection, ATP luminescence, 40 h; Potency, µM (highest dose often 56.4 µM), hits mostly activators; hit rate 0.14% among 230,000; further: nearly all actives have a fitted effect of over 45% in size
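Cells were plated at 1500 per well in phenol red-free DMEM with 5% equine and 5% calf serum. Tebufenozide (100 nM final) and compounds were added, then ATPlite reagent, and luminescence was read.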
HTT aggregate = reduces HttQ103-GFP aggregates in PC12 cells. Potency, µM (top dose mostly 46.1 µM), hits mostly inhibitors. hit rate 1.1% among 220,000. PC12 HttQ103-GFP aggregates, Acumen cytometry, 40 h. AID 1688; further: nearly all actives have a fitted effect of over 60% in size
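PC12 cells with ecdysone-inducible HTT exon1 Q103-GFP, induced by 100 nM tebufenozide, given compounds in a concentration series. GFP aggregates (1–25 um, 6 SD above background) counted in lysates by laser-scanning cytometry, 488 nm excitation.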
NPSR antag = neuropeptide S receptor (human) antagonism, cAMP; CHO-NPSR cells, cAMP TR-FRET, antagonist mode; Potency, µM (titrated, usually from 38.3 µM), most hits filed as inhibitors; hit rate 1% among 220,000; AID 1461; further: nearly all actives have a fitted effect of over 50% in size
Target sequence (Q6W5P4 whole entry, looked up): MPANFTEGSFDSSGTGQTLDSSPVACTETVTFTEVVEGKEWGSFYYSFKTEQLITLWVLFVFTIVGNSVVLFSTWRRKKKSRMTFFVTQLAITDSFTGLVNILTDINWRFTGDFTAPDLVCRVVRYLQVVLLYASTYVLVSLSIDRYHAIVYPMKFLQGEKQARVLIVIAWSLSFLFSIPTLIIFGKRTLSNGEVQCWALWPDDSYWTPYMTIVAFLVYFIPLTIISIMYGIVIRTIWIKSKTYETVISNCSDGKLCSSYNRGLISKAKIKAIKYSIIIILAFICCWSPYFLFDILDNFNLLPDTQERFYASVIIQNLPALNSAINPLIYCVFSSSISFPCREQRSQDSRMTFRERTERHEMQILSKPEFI
Hits are given with their value; [ ] = remark or other dose. This is a sample that favours compounds with a hit; in the whole collection about 1.5% have one here. Unless noted, the call rests on the fitted dose curve; in most records, active means well fitted curve in the direction sought with a large enough effect; inconclusive means small, poorly fitted or top-dose-only effect, or another doubt; inactive means no such curve, though single readings can be large; an effect the other way counts as inactive or inconclusive.

How did CN1/C(=C\C=N\NC(=O)c2cccnc2)C(C)(C)c2ccccc21 do in these assays?
Epigenetic derep: inconclusive; HTT cytoprotect: inactive; HTT aggregate: 6.3µM; NPSR antag: inactive

Results for COC(=O)c1sccc1NC(=O)Cc1ccc(OC)cc1 ?
LMNA splice mod: inactive; Epigenetic derep: inactive; HTT aggregate: 40µM; NPSR antag: inactive

What do the screens show for `O=C(Nc1ccc(Oc2c(F)c(F)c(F)c(F)c2F)cc1)OC1CCN2Cc3ccccc3N=C12` (configuration not stated)?
LMNA splice mod: inconclusive; Epigenetic derep: inactive; HTT cytoprotect: inactive[10 µM]; HTT aggregate: inactive[9.22 µM]; NPSR antag: 2µM

Results for Cn1c(=O)c2c(nc(CN3CCN(C(c4ccccc4)c4ccccc4)CC3)n2CC(N)=O)n(C)c1=O ?
LMNA splice mod: inactive; Epigenetic derep: inactive; HTT cytoprotect: inactive; HTT aggregate: inactive; NPSR antag: inactive

Results for O=C(O)COc1ccc2c(-c3ccccc3)cc(=O)oc2c1 ?
LMNA splice mod: inactive; Epigenetic derep: inactive; HTT cytoprotect: inactive[10 µM]; HTT aggregate: inactive; NPSR antag: inactive

Results for CS(=O)(=O)c1ncc(Cl)c(C(=O)Nc2ccc(N3CCOCC3)cc2)n1 ?
LMNA splice mod: inconclusive; Epigenetic derep: inactive; HTT cytoprotect: inactive[10 µM]; HTT aggregate: 11.2µM; NPSR antag: inconclusive

Results for CCN(CC)c1ncnc2c1cnn2-c1cc(Cl)ccc1C ?
LMNA splice mod: inactive; Epigenetic derep: inactive

Results for Cc1ccc(/C=C2\SC(=S)N(Cc3ccccc3)C2=O)o1 ?
LMNA splice mod: inconclusive; Epigenetic derep: inconclusive; HTT cytoprotect: inactive; HTT aggregate: inactive; NPSR antag: inactive

What do the screens show for `O=C(NCc1ccco1)c1nc2c(nnn2Cc2cccc(Cl)c2)c(=O)[nH]1`?
LMNA splice mod: inactive; Epigenetic derep: inactive; HTT cytoprotect: 4.5µM; HTT aggregate: inactive; NPSR antag: inactive

Results for CCCCN(CC)CCCNC(=S)Nc1ccc2nc(N3CCN(C)CC3)cc(C)c2c1 ?
Epigenetic derep: inactive; HTT cytoprotect: inactive; HTT aggregate: 28.2µM; NPSR antag: inactive

How did CC(C)=CCC1C(=O)N(c2ccccc2)N(c2ccccc2)C1=O do in these assays?
LMNA splice mod: inconclusive; HTT cytoprotect: inactive; HTT aggregate: inactive

How did O=[N+]([O-])c1ccc2c(c1)ncn2-c1ccccc1 do in these assays?
LMNA splice mod: inactive; Epigenetic derep: inactive; HTT aggregate: inactive; NPSR antag: inactive

Results for On1onc2c3cc(-c4ccccc4)nc3ccc21 ?
LMNA splice mod: inconclusive; Epigenetic derep: 16µM; HTT cytoprotect: inactive; HTT aggregate: inactive; NPSR antag: 13µM

Results for CC(C)C[C@@H](/C=C/S(C)(=O)=O)NC(=O)[C@H](CC(C)C)NC(=O)[C@H](CC(C)C)NC(=O)OCc1ccccc1 ?
Epigenetic derep: 6.3µM; HTT cytoprotect: inactive

Results for O=C(Cn1ccn(-c2ccc(F)cc2)c(=O)c1=O)Nc1ccc(F)cc1 ?
LMNA splice mod: inconclusive; Epigenetic derep: inactive

What do the screens show for `Cc1cc(O)ccc1N/C=C1\CCCC1=O`?
LMNA splice mod: inconclusive; Epigenetic derep: inactive; HTT cytoprotect: inactive[10 µM]; HTT aggregate: inconclusive; NPSR antag: inactive

What do the screens show for `COc1cccc2c1C(=O)c1c(O)c3c(c(O)c1C2=O)C[C@](O)(C(=O)CO)C[C@@H]3O[C@H]1C[C@H](N)[C@@H](O)[C@H](C)O1`?
LMNA splice mod: inactive; HTT cytoprotect: inactive; HTT aggregate: inactive

Results for O=c1[nH]c(=O)n(Cc2ccco2)c2c1C(C(F)(F)F)(C(F)(F)F)N=C(c1ccc(F)cc1)N2 ?
LMNA splice mod: inconclusive; Epigenetic derep: inactive; HTT cytoprotect: inactive[10 µM]; HTT aggregate: 1.26µM; NPSR antag: inactive

How did COC(=O)Cn1nc(C)c2c(C)n(-c3ccccc3)nc2c1=O do in these assays?
Epigenetic derep: inactive

What do the screens show for `O=C(c1cc(COc2c(F)cccc2F)on1)N1CCC(c2ccncc2)CC1`?
Epigenetic derep: inactive; HTT cytoprotect: inactive; HTT aggregate: 20µM; NPSR antag: inactive

Results for Cc1cc(C)n(C(=O)/C(C#N)=N/Nc2cc(Cl)cc(Cl)c2)n1 ?
LMNA splice mod: inactive[9.22 µM]; Epigenetic derep: inactive; HTT cytoprotect: inactive; HTT aggregate: 12.6µM; NPSR antag: inactive

What do the screens show for `Cc1nc2sc(C(=O)NCc3ccc(Cl)cc3)c(NC(=O)c3ccccc3)c2c(C)c1C`?
Epigenetic derep: inactive

Results for COc1ccc(C(=O)NNC(=S)NC(=O)c2cc(-c3ccccc3)nc3ccccc23)cc1 ?
LMNA splice mod: inactive; Epigenetic derep: inactive; HTT cytoprotect: inconclusive; HTT aggregate: 28.2µM; NPSR antag: inactive

How did Cc1cnc(CNc2ncnc3ccc(-c4cccc(C#N)c4)cc23)cn1 do in these assays?
LMNA splice mod: inactive; Epigenetic derep: inconclusive; HTT cytoprotect: inactive

What do the screens show for `CC(C)c1ccccc1-n1c(SCc2cc(=O)oc3ccc4ccccc4c23)nnc1-c1cccnc1`?
LMNA splice mod: inconclusive; Epigenetic derep: inactive; HTT cytoprotect: inactive[10 µM]; HTT aggregate: inactive; NPSR antag: 10µM

What do the screens show for `N#C/C(=C/c1ccc(O)cc1)c1nc(-c2ccc(-c3ccccc3)cc2)cs1`?
Epigenetic derep: 11µM

What do the screens show for `O=C(CCN1C(=O)COc2ccccc21)NCCCN1CCN(c2ccccc2F)CC1`?
LMNA splice mod: inactive; Epigenetic derep: inactive; HTT cytoprotect: inactive; HTT aggregate: 3.2µM; NPSR antag: inactive

How did O=c1c2ccc([N+](=O)[O-])c3cccc(c32)c2nc3ccccc3n12 do in these assays?
LMNA splice mod: inconclusive; Epigenetic derep: inactive; HTT cytoprotect: inactive; HTT aggregate: inactive; NPSR antag: inactive

How did Cc1c(C(=O)N(C)C2CCCCC2)sc2nc3ccc(N)cc3n12 do in these assays?
Epigenetic derep: inactive; HTT cytoprotect: inactive

How did NC(=O)N/N=C/c1c(Sc2nnnn2-c2ccccc2)nc2ccccn2c1=O do in these assays?
Epigenetic derep: inactive; HTT cytoprotect: 4.5µM; HTT aggregate: inactive[9.22 µM]; NPSR antag: inactive

How did CS(=O)(=O)N(CC(=O)NCc1cccnc1)Cc1ccc(Cl)cc1 do in these assays?
LMNA splice mod: inactive; Epigenetic derep: inactive; HTT cytoprotect: inactive[0.074 µM]; HTT aggregate: inactive; NPSR antag: inactive

How did COc1ccc(O[C@H]2C=C[C@@H](c3ccccc3)O[C@@H]2COC(=O)CC/C(C)=N/O[C@@H](C)CN2CCCCc3nc(C)c(C)cc32)cc1 do in these assays?
LMNA splice mod: inactive; Epigenetic derep: inactive; HTT aggregate: inactive; NPSR antag: 16µM

What do the screens show for `O=[N+]([O-])c1c(NCCCO)cc(Sc2nc3ccccc3s2)c2nonc12`?
LMNA splice mod: inconclusive; Epigenetic derep: inconclusive; HTT cytoprotect: inactive; HTT aggregate: 6.3µM; NPSR antag: inconclusive

Results for CCOc1ccccc1C(=O)Nc1ccc(S(=O)(=O)Nc2onc(C)c2C)cc1 ?
Epigenetic derep: inactive

Results for O=C(c1cc2sccc2n1Cc1ccccc1)N1CCN(c2nc3ccccc3s2)CC1 ?
LMNA splice mod: inactive; Epigenetic derep: inactive; HTT cytoprotect: inactive; HTT aggregate: 7.94µM; NPSR antag: inactive

Assay outcomes (PubChem)
